# Measured values published in PMC12548414.
# The campaign covered roughly 1,600 compounds. About 20 (1%) showed an effect of 50% or more. This excerpt belongs to a sample that is enriched for strong results.
# Test system: T1, E. coli pLC1021 (luc-trpAt trans-translation reporter)
# T1 construct: pLC1021 luc-trpAt reporter strain
# Set-up: species or system Escherichia coli pLC1021; luc-trpAt non-stop luciferase reporter; luminescence rises when trans-translation is inhibited; normalized to KKL-35 and DMSO
# Settings: reporter signal, KKL-35 = 100%; rise means trans-translation inhibition; 2 h, 20 µM
# Procedure: The luciferase screen was performed as previously described ([16]). […] 48 µL of cells was transferred to white 96-well plates, and 2 µL DMSO or 20 µM compound, or 20 µM KKL-35 was added. Plates were sealed with adhesive film, vortexed gently to mix, and incubated at room temperature for 2 h. 50 µL Bright-Glo reagent (Promega, Madison, WI) was added to each well, and the plates were sealed with adhesive film, vortexed vigorously, and incubated for an additional 10 min at room temperature. Luminescence was measured at 560 nm using a SpectraMax i3 microplate reader and readings for each plate were normalized to the average of three KKL-35-treated wells (positive control) and three DMSO-treated wells (negative control) within the plate to correct for plate-to-plate and day-to-day variations. Results from at least two biological repeats were averaged, and GraphPad Prism was used to plot the data. We screened a library of 1,601 anti-tubercular small molecules for their ability to inhibit trans-translation using a luciferase reporter in Escherichia coli. In this luc-trpAt reporter, the firefly luciferase gene has a trpA transcriptional terminator before the stop codon, such that luciferase is translated from a non-stop mRNA ([16]). When trans-translation is active, the luciferase will be tagged and degraded, but when trans-translation is inhibited, active luciferase will accumulate, resulting in a luminescent signal when luciferin is added. Luciferase activity was measured after growth in the presence of compounds from the library at 20 µM, using the known trans-translation inhibitor KKL-35 as a positive control (Fig. 1A) ([16], [17]). Compounds with activity one standard deviation above the median were scored as positive (Fig. S1 and Table S1).
row,Structure (SMILES),% activation [%]
1,CC(C)c1ccc(OCC(=O)NNC(=S)NC(=O)c2ccco2)c(Br)c1 [KKL-0743],24
2,Cc1cc([N+](=O)[O-])ccc1NC(=O)CN1C2CCC1CC(NC(=O)NC13CC4CC(CC(C4)C1)C3)C2 (stereo not shown) [KKL-1619],0
3,Cc1nn2c(O)cc(C(C)(C)C)nc2c1-c1ccccc1 [KKL-0891],17
4,C(=C\c1nc(N2CCCC2)c2ccccc2n1)/c1ccccc1 [KKL-1269],0
5,Cc1cccc(NC(=S)NC(=O)CC23CC4CC(CC(C4)C2)C3)c1 [KKL-1311],0
6,Cc1cc(NCc2ccccn2)n2ncc(-c3ccccc3)c2n1 [KKL-0947],0
7,CCc1ccc(Nc2nnc(SCc3cc(C)on3)s2)cc1 [KKL-1791],0
8,CC12CC3CC(C)(C1)CC(CNCc1ccccc1O)(C3)C2 [KKL-1484],3
9,CSc1ncc(CN2CCCC(C(=O)c3ccc(-c4ccccc4)c(F)c3)C2)cn1 (stereo not shown) [KKL-0344],0
10,CC1CN(c2ccc([N+](=O)[O-])cc2)CCN1C(=O)c1cccc(Br)c1 (stereo not shown) [KKL-1355],0
11,Cc1nc2ccccn2c1C(=O)Nc1ccc(C(C)(C)C)cc1 [KKL-1770],0
12,COc1ccc(OC)c(NC(=O)Nc2ccc(Cl)c(C(F)(F)F)c2)c1 [KKL-1544],0
13,c1ccc(-c2nn(-c3ccccc3)cc2CNC2CCCc3c2cnn3-c2ccccn2)cc1 (stereo not shown) [KKL-1169],0
14,O=C(NCCCc1ccc(F)cc1)c1cc(-c2ccccn2)[nH]n1 [KKL-0693],0
15,CCC1CCCCN1C(=O)COC(=O)c1cc2ccccc2cc1O (stereo not shown) [KKL-0823],0
16,COc1cccc(-c2cc(CC3(O)CCN(Cc4[nH]c5ccc(C)cc5c4C)CC3)on2)c1 [KKL-0315],0
17,CCOC(=O)c1cnc(-n2nc(C)cc2C)nc1Nc1ccc(N(C)C)cc1 [KKL-0889],0
18,O=C(C=Cc1cccs1)N1CCN(Cc2ccc(Br)s2)CC1 [KKL-1861],0
19,FC(F)(F)c1nnc2ccc(Sc3nnc(-c4ccco4)o3)nn12 [KKL-1754],1
20,COc1cc(CN(CCCn2ccnc2)Cc2ccc(C)s2)cc2c1OCO2 [KKL-0341],9
21,CCC(OC(C)=O)c1ccc(OC(C)=O)c(OC)c1 (stereo not shown) [KKL-0758],7
22,Cc1oc2ccccc2c1CN(CCCn1ccnc1)Cc1cccc(F)c1 [KKL-0544],0

row,Structure (SMILES),% activation [%]
1,Fc1cccc(Oc2cc(C3CCCNC3)nc(-c3ccncc3)n2)c1 (stereo not shown) [KKL-1670],3
2,c1ccc(-c2nc3c(c(N4CCN(Cc5cc6ccccc6[nH]5)CC4)n2)CCC3)cc1 [KKL-0483],0
3,C#CCOc1cccc(CN2CCn3cccc3C2CC)c1 (stereo not shown) [KKL-0516],0
4,CSc1nccc(N2CCCC(CCC(=O)NCc3ccc(F)c(F)c3)C2)n1 (stereo not shown) [KKL-0346],0
5,Cc1ccc(C(=O)NCCC2=CCCCC2)cc1Br [KKL-1393],0
6,CC(C)(C)c1ccc(C(=O)NC(=S)Nc2ccc(C(=O)O)cc2)cc1 [KKL-1314],0
7,Cc1ccc2nc(C(F)(F)F)c(C(=O)NCc3cccc(OC(C)C)c3)n2c1 [KKL-1772],2
8,COC(=O)[C@@H](NC(=O)c1cc(COc2c(F)cccc2F)on1)c1ccccc1 [KKL-0496],8
9,Nc1nc(N)c2c(Sc3ccc4ccccc4c3)cccc2n1 [KKL-1710],0
10,CCOC(=O)c1ccc(NC(=O)C2C(=O)N(C)C3(C)CC2c2ccccc2O3)cc1 (stereo not shown) [KKL-1246],0
11,O=C(Nc1ccc2c(c1)CN(C(=O)/C=C/c1cccs1)CC2)c1ccncc1 [KKL-0616],0
12,O=C(Nc1ccc(Oc2cccnc2)cc1)C1Oc2ccccc2O1 [KKL-0696],0
13,OC(CN1CCC2(CC1)CC(O)c1cc(F)ccc1O2)c1ccc2c(c1)CCCC2 (stereo not shown) [KKL-0925],0
14,NC1CCc2nc(-c3cccnc3)nc(Nc3cccc(C(F)(F)F)c3)c2C1 (stereo not shown) [KKL-0530],124
15,CN(C)c1ccc(N=Nc2nc3ccccc3n2C)cc1 [KKL-1056],0
16,O=C(Nc1ccc(-c2nc3ccccc3c(=O)o2)cc1)c1ccccc1I [KKL-1501],2
17,COC(=O)C(CCSC)NC(=O)c1cc(COc2ccc(F)cc2Cl)on1 (stereo not shown) [KKL-0497],9
18,O=C(/C=C/c1cccc(C(F)(F)F)c1)Nc1cccc(C(F)(F)F)c1 [KKL-1369],0
19,COc1ccccc1C(=O)NNC(=S)NC(=O)c1ccc(-c2ccccc2)cc1 [KKL-0561],11
20,COc1ccc(Nc2nc(NC3CCNC3)nc3cc[nH]c(=O)c23)cc1CC(=O)c1ccccc1 (stereo not shown) [KKL-1883],335
21,c1cnc(N2CCN(c3nncc(-c4ccc(C5CCCCC5)cc4)n3)CC2)cn1 [KKL-0667],0
22,CCN(CC)c1ccc(NC(S)=NCCc2ccc(OC)c(OC)c2)cc1 [KKL-1550],0

row,Structure (SMILES),% activation [%]
1,Cc1cnc(N2CCN[C@@H](Cc3ccccc3)C2)nc1Oc1ccc(-n2ccnc2)cc1 [KKL-1724],6
2,CCOC(=O)COc1ccc(C(=O)Nc2ccc(F)cc2)cc1 [KKL-0783],0
3,CCOC(=O)c1ccc(NC(S)=Nc2ccc(Oc3ccccc3)cc2)cc1 [KKL-1317],0
4,CCC(NC(=O)c1cnc(C(C)(C)C)nc1)c1ccc(F)cc1 (stereo not shown) [KKL-0932],5
5,O=C(Nc1nnc(-c2ccc(Cl)s2)o1)c1ccc(Cl)s1 [KKL-1762],0
6,Cc1ccc(Cl)cc1N=C1C=C(NS(=O)(=O)c2cccs2)c2ccccc2C1=O [KKL-1115],0
7,N#Cc1cc2c(ccc3ccccc32)oc1=O [KKL-1386],0
8,COc1ccc(C(=O)NC(=S)Nc2ccc(N3CCCCC3)cc2)cc1OC [KKL-1472],0
9,c1cn(CCCNc2nncc(-c3ccc(C4CCCCC4)cc3)n2)cn1 [KKL-1171],8
10,N#CCc1ccc(NC(=O)/C=C/c2ccc([N+](=O)[O-])o2)cc1 [KKL-1204],0
11,N#Cc1ncn(-c2ccc3nnc(C(F)(F)F)n3n2)n1 [KKL-1886],0
12,CN1CCN(c2cc(-c3ccc(F)cc3)nc(-c3ccncc3)n2)CC1 [KKL-1844],0
13,COc1ccc(-c2cc(=O)c3cc(OCC(=O)OC(C)C)ccc3o2)cc1 [KKL-1864],2
14,CCc1c(C)c2ccc(OCC(=O)OC)c(C)c2oc1=O [KKL-1278],0
15,Cc1cc(C)nc(/N=C(\N)Nc2cc(Cl)ccc2Oc2ccccc2)n1 [KKL-0289],0
16,CC(=O)NC(=S)NNC(=O)c1ccc(C)c(Br)c1 [KKL-0065],186
17,CC1CCc2sc3ncnc(NCCc4ccccc4)c3c2C1 (stereo not shown) [KKL-0868],2
18,COc1ccccc1CN1CCCCC1C(=O)Nc1ccc(-n2cccn2)cc1 (stereo not shown) [KKL-0494],3
19,Cc1ccc(C(=O)NC(=S)Nc2ccc(S(=O)(=O)NC(C)C)cc2)cc1Br [KKL-0593],0
20,Cn1nc(-c2ccc3ccccc3c2)cc1[C@H]1CN2CC[C@H]1C[C@@H]2COC(=O)Nc1cccc(C(F)(F)F)c1 [KKL-0323],0
21,O=C(Cc1ccc(F)cc1)Nc1nc(-c2ccccn2)cs1 [KKL-1688],13
22,CCCN=C1C(=O)c2ccccc2C(O)=C1N(C(C)=O)c1cccc(F)c1 [KKL-0978],0

row,Structure (SMILES),% activation [%]
1,O=C(Nc1ccc(Cl)cc1C(F)(F)F)c1ccc([N+](=O)[O-])o1 [KKL-0712],0
2,COc1ccc2[nH]c(CNCCc3nc4cc(Cl)ccc4[nH]3)cc2c1 [KKL-1215],0
3,COC(=O)COc1ccc(NC(=O)c2ccccc2Br)cc1 [KKL-1572],0
4,Cc1cc(=O)oc2cc(OCC(=O)OC3CCCCC3)ccc12 [KKL-1250],7
5,COc1ccc(CCN=C(S)N2CCN(C/C=C/c3ccccc3)CC2)cc1OC [KKL-1528],2
6,O=C(NCc1ccco1)N1CCN(Cc2ccc(Cl)s2)CC1 [KKL-1727],3
7,CCC(C)c1ccc(O)c(NC(=S)NC(=O)c2cncc(Br)c2)c1 (stereo not shown) [KKL-0711],3
8,O=C(C=Cc1ccco1)N1CCN(Cc2ccc3c(c2)OCO3)CC1 [KKL-1821],0
9,CC(=O)Nc1ccc2cccc(O)c2n1 [KKL-0957],55
10,COC(=O)[C@@H]1Cc2c([nH]c3ccccc23)[C@H]2C[C@H](NCc3cccnc3)C[C@@H](c3ccc(C(F)(F)F)cc3)N21 [KKL-1613],0
11,CCCCCn1c(=O)c(C(=O)Nc2nc3ccccc3[nH]2)c(O)c2ccccc21 [KKL-1004],7
12,O=C(Nc1ccco1)N1CCN(Cc2cccs2)CC1 [KKL-1841],1
13,CCOC(=O)COc1ccc(S(=O)(=O)Nc2c(C)cccc2CC)cc1 [KKL-1460],0
14,O=C(CNCCN1CCOCC1)Nc1sc2c(c1C(=O)Nc1ccccc1)CCC2 [KKL-1074],2
15,CN(C)S(=O)(=O)c1ccc(C(=O)Nc2nnc(-c3ccc(Cl)s3)o2)cc1 [KKL-1747],1
16,Cc1ccc2[nH]c3c(c2c1)CCCC3NCCCOc1ccc(F)cc1 (stereo not shown) [KKL-0771],84
17,CCc1ccc(CCC(=O)Nc2ccc(C)cc2)o1 [KKL-1248],0
18,O=C(Nc1nc(-c2ccccn2)cs1)c1ncc(Cl)c(Cl)c1Cl [KKL-0390],10
19,Cc1c(C(=O)NC(=S)Nc2ccc(Oc3ccc(Cl)cc3)cc2)cccc1[N+](=O)[O-] [KKL-0735],17
20,CSc1ncc(C(=O)NC2(c3ccccc3)CCCC2)cn1 [KKL-0465],0
21,CC(C)(C)C(=O)CC1(O)Oc2ccccc2N=C1C=C(O)C(C)(C)C (stereo not shown) [KKL-1740],6
22,CCn1cc(C(=O)O)c(=O)c2cc(F)c(N3CCNCC3)cc21 [KKL-0831],56
